Out of some 340,000 compounds screened, about 2,100 (0.62%) were called active.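 How the source made its calls: active means first-screen hits whose inhibition reached a set limit at any dose in the follow-up dose series; inconclusive means inhibition above the set first-screen limit but never retested; inactive means the rest.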 The list is a sample of the results. Entries with a potency or affinity are not part of this list.
target: Rac GTPase-activating protein 1 (Homo sapiens) (UniProt Q9H0H5); experiment: blockers of MgcRacGAP-driven Rac1 GTP hydrolysis – biochemical, ADP Hunter fluorescence, primary and confirmatory, confirmation (AID 624330); details: MgcRacGAP-stimulated Rac1 GTP hydrolysis, at 30 µM, hits give high values, GST-tagged Rac1 F28L mutant substrate;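 further: fluorescence reports GDP produced by GAP-driven GTP hydrolysis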
Sequence (Q9H0H5 whole entry, looked up): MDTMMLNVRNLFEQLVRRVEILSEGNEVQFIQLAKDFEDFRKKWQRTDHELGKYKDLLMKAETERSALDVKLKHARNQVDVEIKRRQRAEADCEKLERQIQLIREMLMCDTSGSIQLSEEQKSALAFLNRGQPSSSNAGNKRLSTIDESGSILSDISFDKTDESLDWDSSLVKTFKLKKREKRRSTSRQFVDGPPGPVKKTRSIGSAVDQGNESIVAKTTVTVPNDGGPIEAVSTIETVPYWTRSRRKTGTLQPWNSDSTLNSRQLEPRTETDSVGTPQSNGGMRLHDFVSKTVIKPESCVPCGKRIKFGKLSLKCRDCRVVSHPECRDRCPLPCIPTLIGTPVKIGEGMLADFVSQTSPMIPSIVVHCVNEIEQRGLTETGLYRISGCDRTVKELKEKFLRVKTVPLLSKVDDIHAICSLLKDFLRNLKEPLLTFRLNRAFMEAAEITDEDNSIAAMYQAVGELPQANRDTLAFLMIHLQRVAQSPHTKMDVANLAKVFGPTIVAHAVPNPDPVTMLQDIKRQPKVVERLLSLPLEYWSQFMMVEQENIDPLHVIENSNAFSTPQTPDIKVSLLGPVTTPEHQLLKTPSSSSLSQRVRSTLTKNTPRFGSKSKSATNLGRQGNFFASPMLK

inhibition, inactive:
CC1(C)OC(=O)C=C[C@]2(C)[C@H]3CC[C@@]4(C)[C@H](C(=O)O)OC(=O)[C@H]5O[C@]54[C@]3(C)C(=O)C[C@@H]12 10.6%
C[C@@H]1CN([C@H](C)CO)S(=O)(=O)c2ccc(C#Cc3ccccc3)cc2O[C@@H]1CN(C)C(=O)CN(C)C 10.8%
CCOc1ccc(/C=N/NC(=O)Cc2csc(Nc3cccc(C(F)(F)F)c3)n2)cc1 13.7%
Cc1ccc(/C=C/C(=O)Nc2ccncc2)o1 8.37%
Cc1ccc(/C=C/C(=O)Nc2ccc([N+](=O)[O-])cc2)o1 5.27%
O=C(O)C1C2C=CC3(CN(c4cccc(C(F)(F)F)c4)C(=O)C13)O2 (configuration not stated) 2.13%
Cc1cc(C)cc(N(CC(=O)N2CCCC2)S(C)(=O)=O)c1 0.27%
COc1ccccc1C(CNC(=O)CNC(=O)c1ccccc1Cl)N1CCCC1 (configuration not stated) 4.57%
CCOCCCNC(=O)/C(C#N)=C/c1ccc(Cl)c([N+](=O)[O-])c1 2.68%
CCOCCCNC(=O)/C(C#N)=C/c1ccc(C)o1 -11.1%
O=S(=O)(c1ccccc1)c1nc(Nc2cccc(O)c2)sc1Cl 8.03%
COc1ccccc1NC(=O)c1cc2ccccc2o1 10.9%
COc1ccc2[nH]c3c(c2c1)CNCC3 17.4%
O=C(CNCC1CCCCC1)Nc1ccc(OC(F)(F)F)cc1 19.5%
CCN1CCCC1CNC(=O)C(=O)Nc1ccc(OC)cc1 (configuration not stated) 8.81%
O=C(CN(Cc1ccco1)C(=O)CNS(=O)(=O)c1ccc(F)cc1)NCc1ccco1 7.49%
COCc1cc(/C=N\NC(=O)c2ccc(Cl)cc2)ccc1OC 7.25%
Cc1ccc(Cn2nnc3c(=O)[nH]c(C4CCCN(C(=O)Nc5ccc(F)cc5)C4)nc32)cc1 (configuration not stated) 2.33%
COc1ccc2[nH]c(C)cc(=O)c2c1 17.3%
COc1ccc2[nH]c3c(Cl)ncnc3c2c1 2.77%
Cc1c2ccncc2cc2c1[nH]c1ccccc12 8.32%
COc1ccc2[nH]c3c(=S)nc[nH]c3c2c1 16.8%
CC(C)C(=O)N(Cc1cc2ccccc2[nH]c1=O)C(C)(C)C 4.65%
Cc1ccc(S(=O)(=O)N2CCN(C(=O)COC(=O)CC(C)c3ccccc3)CC2)c(C)c1 (configuration not stated) -1.45%
COc1ccccc1NC(=S)NCC1CCCO1 (configuration not stated) 8.32%
Cc1cc(F)ccc1S(=O)(=O)N1CCCOC1CNC(=O)C(=O)NCC(C)C (configuration not stated) 3.59%
O=C(CCC(=O)c1cccs1)NCc1ccncc1 8.09%
COc1ccccc1CNS(=O)(=O)CCNCc1ccco1 7.98%
Cc1ccc(NCCc2ccc(C)nc2)cc1 24.8%
Cc1ccc(CCNc2ccccc2C)cn1 6.7%
CCc1nnc(N/N=C/c2c(Cl)cccc2Cl)n1N 6.89%
CCc1nnc(N/N=C/c2cc(C)c(C)cc2C)n1N 8.58%
CCc1nnc(N/N=C/c2ccccc2F)n1N -6.59%
Cc1[nH]c2ccccc2c1/C=N/n1cnnc1 11.3%
Cc1[nH]c2ccccc2c1/C=N/NC(N)=S 15.4%
Cc1ccc(/C=N/Nc2nncn2N)cc1 -7.75%
Cc1ccc(CN(C)C(=O)CSc2nnc3n2CCCCC3)c(C)c1 -1.85%
CCC(C(=O)OC)n1cnc2c(nnn2-c2cccc(Cl)c2)c1=O (configuration not stated) -2.79%
COc1ccc(N2CCN(C(=O)c3sc4ncn(CC(=O)N5CCCCC5)c(=O)c4c3C)CC2)cc1 22.1%
O=C(NC1CCSc2ccccc21)c1cc(S(=O)(=O)N2CCOCC2)ccc1Cl (configuration not stated) 0.41%
N#Cc1ccsc1NC(=O)CCN1C(=O)C2CCCCC2C1=O (configuration not stated) -1.49%
C/C(=N\NC(=O)c1c(Cl)cnn1C)c1cccc(NC(=O)c2ccc(C)cc2)c1 2.57%
COC(=O)/C(=C\c1ccc([N+](=O)[O-])cc1)NC(=O)c1ccccc1 -0.53%
CCO[C@@H]1OC(C(=O)NC2CC2)=C[C@H](c2ccccc2)[C@H]1CCCO 2.47%
COC1=C(N)C(=O)c2nc(C)ccc2C1=O -3.53%
COC1=C(Br)C(=O)c2ncccc2C1=O -0.95%
COc1ccc(CN(CC(=O)NCc2ccco2)C(=O)CNS(=O)(=O)c2ccc(C)cc2)cc1 -1.32%
COc1ccc(CCCN2CCC(CN3CCNC(=O)C3=O)CC2)cc1OC 15.8%
COc1ccc(/C=N/N2CCN(c3ccc(Cl)cc3)CC2)cc1O 13.4%
C[C@H](NC(=O)c1ccc(Cl)cc1)C(=O)NNC(=O)c1cccs1 4.07%
O=C(O)/C(=C\c1ccc(Cl)c([N+](=O)[O-])c1)c1ccc(S(=O)(=O)N2CCCCC2)s1 9.75%
COc1cc(/C=C/C(=O)OCC(=O)c2c(N)n(C)c(=O)n(C)c2=O)ccc1O 17%
O=C(/C=C/c1ccco1)OCC(=O)c1ccc(OC(F)F)cc1 7.34%
COc1ccc(/C=C/C(=O)OCC(=O)c2ccc[nH]2)cc1 2.04%
COc1cc(/C=C/C(=O)OCC(=O)c2ccc[nH]2)cc(OC)c1OC 1.61%
Cn1c(NN)nc2sc3c(c2c1=O)CC(C)(C)OC3 -17.1%
O=S(=O)(Nc1ccc(N2CCOCC2)cc1)c1ccc(F)cc1 6.7%
CSCC[C@H](NS(=O)(=O)c1ccc(C)cc1)C(=O)N1CCC(C(=O)N[C@@H](C)C(=O)O)CC1 -1.38%
O=C(CN1CCN(c2ccc(F)cc2)CC1)N(C1CCCC1)C1CCS(=O)(=O)C1 (configuration not stated) 3.6%
O=C(CN1CCN(c2cccc(C(F)(F)F)c2)CC1)N(C1CC1)C1CCS(=O)(=O)C1 (configuration not stated) -5.48%
CCOC(=O)c1c(C)[nH]c(C(=O)OCC(=O)Nc2cc(C)c(Cl)cc2OC)c1C 10.4%
Cc1ccc(NC(=O)N2CCCC2C(=O)NCc2ccc3c(c2)OCO3)cc1 (configuration not stated) 2.95%
CC(C)Nc1nc(Oc2ccc(=O)n(-c3ccccc3)n2)nc(N(C)C)n1 12%
COc1cccc(N2CCN(C(=S)Nc3ccc(C)cc3C)CC2)c1 12.4%
O=C(Nc1ccc(F)cc1)c1cncs1 9.26%
CC[n+]1c(/C=C2\C=C(C)CC(C)(C)C2)sc2ccccc21 31.8%
C=CC[n+]1ccc(/C=C2\C=Cc3cc(C)ccc3N2CC)c2ccccc21 17%
CCc1cc2c(SCC(=O)NC3CCCC3)ncnc2s1 6.67%
COc1cccc(NC(=O)[C@@H]2CCC(=O)N2C2OC(=O)c3ccccc32)c1 (some centres not stated) -0.84%
CC(=O)Nc1ccc(NC(=O)Cn2cnc(S(=O)(=O)N3CCOCC3)c2)cc1 -16.8%
Cc1ccc(CNC(=O)CSCc2ccccc2)cc1 10.2%
Cc1ccc(CSCC(=O)NCCc2ccccc2)cc1 -4.12%
Cc1ccc(CSCCNC(=O)CSCc2ccc([N+](=O)[O-])cc2)cc1 6.03%
Cc1ccc(CCNC(=O)CSCc2ccc(F)cc2)cc1 8.48%
CC1=C(C#N)C(c2ccc(O)cc2)C(C#N)=C(C)N1 11.8%
CCOc1ccc(NC(=O)CN2CCN(CC(=O)Nc3ccc(C(=O)OC)cc3)CC2)cc1 6.74%
C/C(=N\NC(=O)Cn1nc(C)c([N+](=O)[O-])c1C)c1ccc(Cl)s1 5.29%
COC(=O)c1scc2c(=O)cc(C(F)(F)F)[nH]c12 6.18%
Cc1cc(OCC(=O)N(C(C)C)C(C)C)cc(C)c1Br 7.37%
COc1ccc(/C=N/N2CCN(c3ccccc3OC)CC2)cc1Br 5.46%
COc1ccc(/C=N/N2CCN(C)CC2)cc1OC 4.11%
COc1ccccc1N1CCN(/N=C(\C)c2ccc(O)cc2)CC1 8.49%
CC(=O)Oc1ccc(/C(C)=N/N2CCN(Cc3ccc(C)cc3)CC2)cc1 -1.21%
COc1ccc(/C=N/N2CCOCC2)cc1O 6.98%
COc1cc(/C=N/N2CCN(Cc3ccc(C)cc3)CC2)cc(OC)c1O 25.8%
COc1ccccc1N1CCN(/N=C(\C)c2ccccc2O)CC1 9.26%
COc1ccc(/C=N/N2CCN(c3ccccc3OC)CC2)cc1OC 1.46%
COc1ccc(-c2cc([C@H]3[C@H]4C=CC[C@@H](C)[C@@H]4C(=O)N3Cc3ccccc3)ccc2F)cc1 4.49%
CCC(C)N(C(=O)COC(=O)c1ccc(=O)n(Cc2ccccc2)n1)C1CCS(=O)(=O)C1 (configuration not stated) 2.85%
CSc1nc(C(=O)N2CCc3c([nH]c4ccccc34)C2c2ccccn2)cs1 (configuration not stated) 3.69%
CCCCNC(=O)Cn1c(=O)c2c(ncn2CCC(C)C)n(Cc2ccccc2)c1=O 6.76%
CCOC(=O)/C=C1\SCC(=O)N1CC(=O)NC(c1ccccc1)c1ccccc1 5.26%
CN(CC(=O)Nc1cccc(F)c1)C(=O)CSc1ccccc1 1.63%
COc1ccccc1N1CCN(/N=C/c2cccc(O)c2)CC1 10.5%
COc1ccccc1N1CCN(/N=C\c2ccccc2)CC1 -17.8%
COc1ccccc1N1CCN(/N=C/c2cccc(OC)c2O)CC1 -28.4%
COc1ccccc1N1CCN(/N=C/c2cc(OC)c(OC)c(OC)c2)CC1 -2.37%
